Source: PubChem BioAssay (NCI)
Compounds without any hit were thinned out: in the full panel of roughly 83,000, 20% have a hit.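 Compound tested at a single concentration for 48 hours in 96-well plates; a percent growth value below 10 was scored as active.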 The source made the active and inactive calls.

What was measured:
Assay in all cases: NCI-60 one-dose screen, 48 h (100 = growth as untreated, 0 = no growth, -100 = all killed)
Conditions in all cases: 10 µM unless noted
[1] = system: NCI-H23 lung
[2] = system: NCI-H226 lung
[3] = system: NCI-H322M lung
[4] = system: HOP-62 NSCLC
[5] = system: NCI-H460 lung
[6] = system: HOP-92 NSCLC
[7] = system: NCI-H522 lung
[8] = system: A549/ATCC NSCLC
[9] = system: 786-0 renal
[10] = system: COLO 205 colon
[11] = system: DU-145 prostate
[12] = system: K-562 leukemia
[13] = system: MALME-3M melanoma
[14] = system: MDA-MB-231 breast
[15] = system: RXF 393 renal
[16] = system: SF-268 CNS
[17] = system: SF-295 CNS
[18] = system: SF-539 CNS
[19] = system: UACC-257 melanoma
[20] = system: M14 melanoma

Measured: growth

COc1cccc(-c2nc3sccn3c2-c2ccnc(NCCCNS(=O)(=O)c3c(Cl)cccc3Cl)c2)c1
inactive: [1] 60.3% | [2] 51.8% | [3] 90.5% | [4] 85.6% | [5] 67.4% | [6] 49.6% | [7] 60.6% | [8] 60.3% | [9] 70.4% | [10] 55.9% | [11] 66.1% | [12] 30.9% | [13] 73.2% | [14] 87.8% | [15] 74.7% | [16] 68.4% | [17] 50.9% | [18] 95% | [19] 95.2% | [20] 60.5%

COc1ccc(-n2nc(C)c3c(Nc4ccc(NC(=O)Nc5ccc(Cl)c(C(F)(F)F)c5)cc4)ncnc32)cc1
active: [1] -7.74% | [3] 9.35% | [4] -15.3% | [5] 0.651% | [6] -18.9% | [7] -18.4% | [8] 6.97% | [9] -25.5% | [10] -23.6% | [12] 5.84% | [13] -27.5% | [14] -25% | [15] -35.7% | [17] -39.7% | [18] -5.4% | [19] -16.6% | [20] -26.9%
inactive: [2] 10.7% | [11] 23.8% | [16] 17.7%

NS(=O)(=O)c1ccc(CN=C2NC(=O)S/C2=C\c2ccc(Br)cc2)cc1
inactive: [1] 97.6% | [2] 96.9% | [3] 91% | [4] 103% | [5] 101% | [6] 90.5% | [7] 90.8% | [8] 98.3% | [9] 94.1% | [10] 106% | [11] 111% | [12] 102% | [13] 93.8% | [14] 101% | [15] 105% | [16] 92.3% | [17] 102% | [18] 92.3% | [19] 102% | [20] 102%

CC(C)(C)N1CCC1CN (stereo not given)
inactive: [1] 104% | [2] 111% | [3] 118% | [4] 108% | [5] 109% | [6] 108% | [7] 135% | [8] 104% | [9] 96.4% | [10] 138% | [11] 118% | [12] 135% | [13] 147% | [14] 116% | [15] 155% | [16] 100% | [17] 115% | [18] 91.8% | [20] 101%
active: [19] -6.55%

O=C1Nc2c(ccc(Cl)c2Cl)/C1=C\c1ccc(C(F)(F)F)cc1
inactive: [1] 68.8% | [2] 59.1% | [3] 75.5% | [4] 87.3% | [5] 89.7% | [6] 57.8% | [7] 76.4% | [8] 84.1% | [9] 90.7% | [10] 100% | [11] 97.3% | [12] 32.8% | [13] 96.5% | [14] 81.9% | [15] 77.4% | [16] 91.6% | [17] 77.2% | [18] 88.1% | [19] 97.5% | [20] 98%

O=C1c2cc3c(cc2-c2c1c1cc(F)c(F)cc1c(=O)n2CCCn1ccnc1)OCO3
inactive: [3] 14.5% | [14] 13.9% | [16] 13.4%
active: [1] -11.2% | [2] -59.4% | [4] 1.96% | [5] -26% | [6] -7.1% | [7] -26.9% | [8] -93.5% | [9] 8.02% | [10] -4.37% | [11] 9.97% | [12] 8.61% | [13] -4.79% | [15] -22.4% | [17] -12.4% | [18] -19.7% | [19] -28.9% | [20] 8.25%

COc1cc2c(cc1-c1c(C)noc1C)ncc1nc(C3CCOCC3)n([C@@H](C)COC(F)F)c12
inactive: [1] 64.6% | [2] 58.2% | [3] 48.3% | [4] 35% | [5] 61% | [6] 31.8% | [7] 33.9% | [8] 42.4% | [9] 49.6% | [10] 26.9% | [11] 73.1% | [12] 34.2% | [13] 66.3% | [14] 42.8% | [15] 59.4% | [16] 70.8% | [17] 52% | [18] 31.8% | [19] 36.7% | [20] 41%

O=[N+]([O-])c1ccc(Nc2nc(NCCN3CCOCC3)ncc2[N+](=O)[O-])cc1
inactive: [1] 89.9% | [2] 92% | [3] 85% | [4] 96% | [5] 94.4% | [6] 89.9% | [7] 72.6% | [8] 98.9% | [9] 92.6% | [10] 97.1% | [11] 92.5% | [12] 103% | [13] 91% | [14] 95.8% | [15] 63% | [16] 93.8% | [17] 98.6% | [18] 93.9% | [19] 109% | [20] 95%
